Assay outcomes: PubChem BioAssay, National Center for Advancing Translational Sciences (NCATS)
HepG2 tox: qHTS for Inhibitors of TGF-b: Cytotox Counterscreen. HepG2 CAGA-GFP viability, ATP luminescence, 18 h. Potency, µM (doses to about 46.1 µM), for inactives: at the top dose activity change, negative = cytotoxicity, hits mostly cytotoxic. AID 588856, 2011. hit rate 0.76% among 410,000; note: potency is the fitted concentration of half-maximal effect
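CellTiter-Glo luminescence gave cytotoxicity after 18 hours at 37 degrees C. The cells were HepG2 CAGA-GFP in 1% FBS DMEM, stimulated with 500 pg/mL TGF-beta after compound addition. %Activity was normalised to no-cell wells (complete cell-killing) and DMSO (no toxicity), and curves were fitted and classified.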
IL-1B inflam inh: qHTS for Inhibitors of Inflammasome Signaling: IL-1-beta AlphaLISA Primary Screen; THP-1 LPS/ATP IL-1B secretion, AlphaLISA, 16 h; hits give low values; activity change, % at 57.5 µM; hit rate 4.7% among 360,000; in the data active = activity change below about -50%; inconclusive = mostly about -30% to -49%; note: % is set by controls: 0 for no effect and ±100 for the full control effect
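THP-1 cells pretreated 1 hr with compounds (up to 57.5 uM final), then stimulated with LPS (250 ng/mL final) plus ATP (1.25 mM final); secreted IL-1B measured by AlphaLISA after 16 hr, decreased signal indicating inhibition.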
TGFb SMAD3 inh: qHTS for Inhibitors of TGF-b. HepG2 CAGA-GFP TGF-b/SMAD3 reporter, GFP fluorescence, 18 h; TGF-beta stimulated, 500 pg/mL final. hit rate 1.2% among 410,000. AID 588855, 2011. Potency, µM (highest dose often 46.1 µM), without a hit: top-dose activity, negative = inhibition, actives largely listed as inhibitors; note: potency is the fitted concentration of half-maximal effect; % is set by controls: 0 for no effect and ±100 for the full control effect; nearly all actives have a fitted effect of over 65% in size
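GFP signal (ex488/em500-530) from TGF-beta-stimulated HEPG2 CAGA-GFP cells, 500 pg/mL final, 18 h at 37 degrees C in DMEM plus 1% FBS, normalized to unstimulated and DMSO-stimulated controls.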
TDP1 cell noCPT: qHTS for Inhibitors of human tyrosyl-DNA phosphodiesterase 1 (TDP1): qHTS in cells in absence of CPT | Potency, µM (series often up to 46.2 µM), without a hit: top-dose activity change, negative = growth inhibition, actives largely listed as inhibitors | hit rate 15% among 420,000 | DT40 Tdp1-/- hTDP1 cells, no CPT, ATP luminescence, 48 h | AID 686978, 2013; note: potency is the fitted concentration of half-maximal effect; % is set by controls: 0 for no effect and ±100 for the full control effect; nearly all actives have a fitted effect of over 55% in size
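Luminescent ATP content (CellTiter-Glo) served as the growth readout. Knockout chicken DT40 cells expressing human TDP1 were exposed to compounds without camptothecin for a minimum 48 hr at 37 °C.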
ASM inhibitor: Inhibitors of Secretory Acid Sphingomyelinase (S-ASM): qHTS; placental ASM, HMU-PC fluorogenic substrate, 60 min; Potency, µM (highest dose often 57.5 µM), for inactives: at the highest dose activity change, negative = inhibition, hits mostly inhibitors; hit rate 0.006% among 340,000; note: potency is the fitted concentration of half-maximal effect
Target sequence (P17405 47-631 limits assumed): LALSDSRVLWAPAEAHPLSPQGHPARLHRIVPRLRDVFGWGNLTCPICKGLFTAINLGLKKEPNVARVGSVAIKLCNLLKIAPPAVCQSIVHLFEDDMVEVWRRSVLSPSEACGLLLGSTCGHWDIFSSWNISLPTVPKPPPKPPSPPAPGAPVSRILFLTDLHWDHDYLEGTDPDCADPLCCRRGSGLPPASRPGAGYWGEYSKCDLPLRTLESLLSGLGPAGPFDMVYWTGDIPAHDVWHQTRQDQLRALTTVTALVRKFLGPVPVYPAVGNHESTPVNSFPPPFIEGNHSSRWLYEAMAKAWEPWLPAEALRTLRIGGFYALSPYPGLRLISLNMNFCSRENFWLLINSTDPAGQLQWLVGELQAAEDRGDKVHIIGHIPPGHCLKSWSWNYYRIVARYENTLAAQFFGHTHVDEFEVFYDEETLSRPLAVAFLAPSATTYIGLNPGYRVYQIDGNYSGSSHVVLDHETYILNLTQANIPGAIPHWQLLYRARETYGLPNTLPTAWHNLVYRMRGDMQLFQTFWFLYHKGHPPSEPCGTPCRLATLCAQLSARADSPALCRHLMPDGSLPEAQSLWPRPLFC
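Fluorogenic HMU-PC substrate (9 uM final) is turned over by placental ASM in 60 min at 37 C after a 10 min compound preincubation. Reaction ended by alkaline stop (pH 10), with fluorescence read at 386/447 nm.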
DT40 TDP1 CPT: qHTS for Inhibitors of human tyrosyl-DNA phosphodiesterase 1 (TDP1): qHTS in cells in presence of CPT. chicken DT40 Tdp1-/-;hTDP1 cells + 20 nM CPT, ATP luminescence, 48 h. Potency, µM (doses to about 46.2 µM), for inactives: at the top dose activity change, negative = growth inhibition, most hits filed as inhibitors. hit rate 12% among 420,000; note: potency is the fitted concentration of half-maximal effect; % is set by controls: 0 for no effect and ±100 for the full control effect; nearly all actives have a fitted effect of over 55% in size
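Chicken DT40 Tdp1-/- cells complemented with human TDP1, 400 cells/well, exposed to compounds plus 20 nM camptothecin for at least 48 h at 37 C; viability read as ATP content by CellTiter-Glo luminescence.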
* hit, by the source's call; [ ] = dose if it differs, or a comment. In the library only some 19% were active in any assay of this set; here they are far more common. Unless noted, calls come from the whole dose curve; as a rule, active = well fitted curve in the direction sought with a large enough effect; inconclusive = small, poorly fitted or top-dose-only effect, or another doubt; inactive = no such curve, though single readings can be large; an effect the other way counts as inactive or inconclusive.

O=S(=O)(c1ccc2nc(Nc3ccccc3)ccc2c1)N1CCCCC1 was read as HepG2 tox -31%, IL-1B inflam inh -67*, TGFb SMAD3 inh inconclusive, TDP1 cell noCPT 16µM*, ASM inhibitor 148% and DT40 TDP1 CPT inconclusive.
C=CCn1c(=O)c2ccc(C(=O)NCc3ccccc3)cc2n(Cc2ccc(Cl)cc2)c1=O was read as HepG2 tox 7%, IL-1B inflam inh 37, TGFb SMAD3 inh 1%, TDP1 cell noCPT inconclusive, ASM inhibitor 3% and DT40 TDP1 CPT inconclusive.
Cc1ccc(C(=O)NCCC2=CCCCC2)cc1S(=O)(=O)N1CCCCC1 was read as HepG2 tox -6%, IL-1B inflam inh -58*, TGFb SMAD3 inh inconclusive, TDP1 cell noCPT inconclusive, ASM inhibitor -8% and DT40 TDP1 CPT inconclusive.
Cc1cc(C)c2c(=O)c3c(oc2c1)C(=O)N(CCO)C3c1cccc(O)c1 (stereo unspecified) was read as HepG2 tox 8%, IL-1B inflam inh -58*, TGFb SMAD3 inh -1%, TDP1 cell noCPT -16%, ASM inhibitor 0% and DT40 TDP1 CPT -14%.
CN(C)/[N+]([O-])=N/Oc1ccc([N+](=O)[O-])cc1[N+](=O)[O-] was read as HepG2 tox -90% and TGFb SMAD3 inh inconclusive.
c1ccc(CCn2c(C3CC3)nc3ccccc32)cc1 was read as HepG2 tox -1%, IL-1B inflam inh 8, TGFb SMAD3 inh 1%, TDP1 cell noCPT 26µM*, ASM inhibitor 1% and DT40 TDP1 CPT inconclusive.
COc1ccc(F)c(CN2CCOc3ccc(CN4CCC(O)(c5cccnc5)CC4)cc3C2)c1 was read as TDP1 cell noCPT inconclusive and DT40 TDP1 CPT -7%[9.04 µM].
For CCCCN(C(=O)c1cc(Cl)nc2ccccc12)c1c(N)n(Cc2ccccc2)c(=O)[nH]c1=O the results were HepG2 tox -8%, IL-1B inflam inh 2, TGFb SMAD3 inh 1%, TDP1 cell noCPT -30%, ASM inhibitor 5% and DT40 TDP1 CPT -15%.
For O=C(Nc1cccc(C(=O)Nc2cccc(Br)c2)c1)c1ccccc1 the results were HepG2 tox -21%, IL-1B inflam inh -1, TGFb SMAD3 inh -17%, TDP1 cell noCPT inconclusive, ASM inhibitor inconclusive and DT40 TDP1 CPT 23µM*.
`CCOC(=O)N1CCC(NC(=O)c2ccc3c(c2)N(Cc2ccccc2)CCS3)CC1` gave HepG2 tox 3%, IL-1B inflam inh 32, TGFb SMAD3 inh 6%, TDP1 cell noCPT 15µM*, ASM inhibitor 400% and DT40 TDP1 CPT 18µM*.
`COc1ccc(NC(=O)c2cccc(NS(=O)(=O)c3ccccc3)c2)cc1` gave HepG2 tox -17%, IL-1B inflam inh 16, TGFb SMAD3 inh -10%, TDP1 cell noCPT -13%, ASM inhibitor -5% and DT40 TDP1 CPT 2%.
Screening Cc1ccnc(Nc2nc(-c3ccc(Cl)cc3)cs2)c1 returned HepG2 tox -9%, IL-1B inflam inh 5, TGFb SMAD3 inh -1%, TDP1 cell noCPT 21µM*, ASM inhibitor 5% and DT40 TDP1 CPT inconclusive.
C=C(C)Cn1c2ccc(NC(=O)CCc3cccnc3)cc2c(=O)n1C was read as HepG2 tox 15%, IL-1B inflam inh 11, TGFb SMAD3 inh 25%, TDP1 cell noCPT -13% and DT40 TDP1 CPT -23%.
For CC(=O)c1ccc(F)c(-c2cc(C)cc3c2OC(CNC(=O)c2ccnn2C)C3)c1 (stereo unspecified) the results were TDP1 cell noCPT -25% and DT40 TDP1 CPT 23%[9.04 µM].
`CCOC(=O)CCc1c(C)nc2c(-c3ccccc3)c(C)[nH]n2c1=O` gave HepG2 tox 1%, TGFb SMAD3 inh 0%, TDP1 cell noCPT -26% and DT40 TDP1 CPT -27%.
For C/C(=N\Nc1ccc(S(=O)(=O)Nc2ccc(Cl)cc2)cc1[N+](=O)[O-])c1ccc(N2CCOCC2)cc1 the results were HepG2 tox 12%, IL-1B inflam inh -7, TGFb SMAD3 inh 26%, TDP1 cell noCPT inconclusive and DT40 TDP1 CPT inconclusive.
For CCOC(=O)[C@]12CCC=C1N(Cc1ccccc1)C(=O)[C@H](CC(=O)NCc1ccc(C)o1)C2 the results were IL-1B inflam inh -3, TDP1 cell noCPT -18% and DT40 TDP1 CPT -29%.
`Cc1ccc(OCc2ccc(C(=O)Nc3cc(C)on3)o2)c([N+](=O)[O-])c1` gave HepG2 tox 1%, IL-1B inflam inh 36, TGFb SMAD3 inh 4%, TDP1 cell noCPT -21%, ASM inhibitor 5% and DT40 TDP1 CPT inconclusive.
Screening COc1cc(OC)c(N(C)S(=O)(=O)c2cccc(C(=O)Nc3nnc(C4CC4)s3)c2)cc1Cl returned HepG2 tox -49%, IL-1B inflam inh 7, TGFb SMAD3 inh inconclusive, TDP1 cell noCPT inconclusive, ASM inhibitor -1% and DT40 TDP1 CPT -18%.
Screening Cc1ccc(NC(=O)CN2C(=O)COc3ccc(S(=O)(=O)N4CCCCCC4)cc32)cc1Cl returned HepG2 tox -54%, TGFb SMAD3 inh 10µM*, TDP1 cell noCPT 15µM* and DT40 TDP1 CPT 21µM*.
`O=C(COc1ccccc1F)Nc1ccc2nc(SCC(=O)N3CCc4ccccc43)sc2c1` gave HepG2 tox 4%, TGFb SMAD3 inh -14%, TDP1 cell noCPT 5.2µM* and DT40 TDP1 CPT 7.3µM*.
Screening O=C1C2ON(c3ccc(Br)cc3)C(c3cccnc3)C2C(=O)N1C1CCCCC1 (stereo unspecified) returned HepG2 tox 3%, IL-1B inflam inh 0, TGFb SMAD3 inh -3%, TDP1 cell noCPT 18µM*, ASM inhibitor -2% and DT40 TDP1 CPT inconclusive.
For O=C(CSCc1cccc(F)c1)N1CCN(c2ccccc2)CC1 the results were HepG2 tox 1%, IL-1B inflam inh -11, TGFb SMAD3 inh -7%, TDP1 cell noCPT inconclusive, ASM inhibitor -4% and DT40 TDP1 CPT inconclusive.
For N=c1ccn2c(n1)O[C@H]1[C@@H](CO)[C@H](O)O[C@H]12 the results were HepG2 tox -3%, IL-1B inflam inh 39, TGFb SMAD3 inh 1%, TDP1 cell noCPT 0.0058µM*, ASM inhibitor 5% and DT40 TDP1 CPT 0.037µM*.
